Assay outcomes deposited in PubChem BioAssay by National Center for Advancing Translational Sciences (NCATS).
Tau fil binding: tau filament binding; recombinant tau filaments, thioflavin S fluorescence, 15 h; filaments grown with octadecylsulfate alongside compound; Potency, µM (titrated, usually from 57.1 µM), for inactives: at the highest dose activity change, negative = inhibition; 71,000 tested, 2% active; AID 596;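 note: potency is the fitted concentration of half-maximal effect; % is set by controls: 0 for no effect and ±100 for the full control effect; actives lower thioflavin S fluorescence by blocking filaments or displacing dye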
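His-tagged recombinant human tau (exons 2, 3, 10; 1 uM final) fibrillized with 30 uM sodium octadecylsulfate, 15 h at 37 C, in pH 7.4 HEPES buffer with 10 uM thioflavine S and 5 mM DTT. Reduced ThS fluorescence (450/510 nm) marks activity.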
Pol III holo inh: blocks replication by bacterial DNA polymerase III holoenzyme; reconstituted DNA polymerase III holoenzyme replication, biochemical; Potency, µM (series often up to 57.1 µM), without a hit: at the highest dose activity change, negative = inhibition; 71,000 tested, 0.25% active; AID 603; note: potency is the fitted concentration of half-maximal effect; % is set by controls: 0 for no effect and ±100 for the full control effect
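Reconstituted *E. coli* holoenzyme (0.35 nM Pol III, 1 nM beta, 154 nM SSB, 2 nM primase) was preincubated with compound for 15 min at RT. Synthesis on 1.4 nM ssM13Gori ran 35 min, then was stopped with PicoGreen/EDTA and read as dsDNA fluorescence.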
Hsp90 Hop PPI: changes Hsp90-Hop TPR2A binding signal, up or down. AlphaScreen TPR2A-His6 binding biotin-Hsp90 C-terminal peptide. Potency, µM (titrated, usually from 57 µM), without a hit: at the highest dose activity change, negative = inhibition. 71,000 tested, 0.44% active. AID 595; active = well fitted curve in either direction with a large enough effect; inconclusive = small, poorly fitted or top-dose-only effect, or another doubt; note: potency is the fitted concentration of half-maximal effect; % is set by controls: 0 for no effect and ±100 for the full control effect
ALOX15 inhib: 15-hLO (ALOX15) enzyme inhibition; Potency, µM (titrated, usually from 57.1 µM), for inactives: at the top dose activity change, negative = inhibition, actives largely listed as inhibitors; P16050; purified 15hLO-1, xylenol orange hydroperoxide absorbance; AID 887; 74,000 tested, 1.4% active; note: potency is the fitted concentration of half-maximal effect; % is set by controls: 0 for no effect and ±100 for the full control effect; nearly all actives have a fitted effect of over 55% in size
Target sequence (P16050 whole entry, looked up): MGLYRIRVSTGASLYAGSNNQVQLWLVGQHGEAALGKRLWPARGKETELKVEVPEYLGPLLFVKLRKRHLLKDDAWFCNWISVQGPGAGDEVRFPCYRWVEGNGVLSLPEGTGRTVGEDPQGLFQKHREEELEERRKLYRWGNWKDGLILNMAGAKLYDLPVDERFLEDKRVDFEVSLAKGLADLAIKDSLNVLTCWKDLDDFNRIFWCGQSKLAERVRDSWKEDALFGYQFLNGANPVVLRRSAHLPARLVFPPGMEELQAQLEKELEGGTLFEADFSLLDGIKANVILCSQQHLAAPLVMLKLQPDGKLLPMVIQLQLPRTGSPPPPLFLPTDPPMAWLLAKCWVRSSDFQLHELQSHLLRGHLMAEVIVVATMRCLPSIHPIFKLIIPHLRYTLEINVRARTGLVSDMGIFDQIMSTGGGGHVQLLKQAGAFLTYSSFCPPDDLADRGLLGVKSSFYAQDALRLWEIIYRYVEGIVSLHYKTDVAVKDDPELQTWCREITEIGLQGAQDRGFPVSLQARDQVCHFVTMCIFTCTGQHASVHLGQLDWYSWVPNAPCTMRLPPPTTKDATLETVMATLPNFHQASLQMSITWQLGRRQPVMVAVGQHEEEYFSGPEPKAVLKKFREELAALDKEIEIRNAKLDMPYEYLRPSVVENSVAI
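40 nM 15hLO-1 + cpd, 15 min RT; start w/ 50 uM AA (final), 6 min RT; stop/detect w/ 200 uM XO + 300 uM Fe(II) in 50 mM H2SO4, 30 min; A573/A405. Buffer 25 mM Hepes pH 7.5, 0.01% Triton X-100. No-enzyme wells as negative control.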
ERK AVP inh: vasopressin-driven ERK pathway inhibition | HEK293-V1b, vasopressin-stimulated pERK AlphaScreen | Potency, µM (titrated, usually from 57.5 µM), for the others: at the highest dose activity, negative = inhibition, actives largely listed as inhibitors | 72,000 tested, 0.99% active | AID 995; note: potency is the fitted concentration of half-maximal effect; % is set by controls: 0 for no effect and ±100 for the full control effect; nearly all actives have a fitted effect of over 55% in size
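qHTS, compounds titrated on V1b-expressing HEK293 cells. Preincubation 30 min at 37C, vasopressin 25 nM for 5 min, lysis 10 min, bead incubation 5 hr at room temperature.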
YjeE inh: displaces an ADP probe from E. coli YjeE (TsaE). P0AF67. AID 605. Potency, µM. 71,000 tested, 0.05% active. purified YjeE enzyme, qHTS inhibition assay
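Fluorescence polarization of a BODIPY Texas Red–ADP probe (2 uM) bound to purified YjeE (10 uM) was read after 15 min room-temperature incubation with compounds. Loss of polarization marks inhibitors; ADP serves as titrated control.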
The depositor's hits bear a star; i = inactive; ? = inconclusive; nt = no result given; ! = repeats disagree; [ ] = dose if it differs, or a comment. Sampled rows, rich in hits. Any-hit rate of the full collection: about 4.2%. Unless noted, calls come from the whole dose curve; as a rule, active = well fitted curve in the direction sought with a large enough effect; inconclusive = small, poorly fitted or top-dose-only effect, or another doubt; inactive = no such curve, though single readings can be large; an effect the other way counts as inactive or inconclusive.

SMILES	Tau fil binding	Pol III holo inh	Hsp90 Hop PPI	ALOX15 inhib	ERK AVP inh	YjeE inh
CCOCCOCC	7%	-1%	-11%	2%	-9%	i
CCCCOC(=O)C(C#N)c1nc2ccccc2nc1N1CCN(Cc2ccc3c(c2)OCO3)CC1 (stereo not drawn)	0.4µM*	0%	-9%	2%	-10%	i
O=C(Nc1cccc(Cn2cccn2)c1)c1cc2c(s1)CCCC2	40%	5%	6%	-17%	20µM*	i
CC(=O)c1c(Nc2ccc3c(c2)OCCO3)oc(C)cc1=O	-9%	-1%	-6%	?	nt	i
COC(=O)c1ccc(CC(=O)c2c(C)cc(O)cc2O)o1	-12%	-4%	-3%	25µM*	-12%	i
O=S(=O)(Nc1ccc2c(c1)OCO2)c1ccc(Br)s1	20µM*	3%	?	25µM*	?	i
CCn1c(=N)c(C(=O)NCc2cccnc2)cc2c(=O)n3cccc(C)c3nc21	-6%	-10%	-9%	3%	-8%	i
Cn1c(CCCOc2ccc(Cl)cc2Cl)nnc1SCC(=O)Nc1nccs1	146%	-1%	-5%	-8%	32µM*	i
Cc1nn(-c2ccc(F)cc2F)c2c1-c1nc(N3CCCC3)ncc1CC2	134%	-4%	4%	25µM*	-24%	i
CCOc1cccc(C(=O)c2ccc(O)c(O)c2O)c1	nt	nt	nt	13µM*	-18%	nt
COCC(=O)O[C@]1(CCN(C)CCCc2nc3ccccc3[nH]2)CCc2cc(F)ccc2[C@@H]1C(C)C	75%	-10%	?	?	20µM*	i
O=C(CCCn1c(=S)[nH]c2ccccc2c1=O)N1CCOCC1	3%	12%	-2%	3%	3%	i
Fc1ccc(-n2c(-c3ccco3)nc3nc4ccccc4nc32)cc1	13µM*	-1%	-3%	-8%	-13%	i
CCSc1nnc(NC(=O)c2ccccn2)s1	1%	-7%	7.9µM*	97%	9%	i
Nc1c(NCCN2CCOCC2)c2ccccc2oc1=O	-12%	-3%	-10%	1.6µM*	5%	i
CC(=O)c1c(COC(=O)c2cccnc2)nc2ccccc2[n+]1[O-]	20µM*	-5%	-11%	7%	-14%	i
COc1ccc(C(=O)N2c3cc4c(cc3C(C)=CC2(C)C)OCO4)cc1	16µM*	-2%	-29%	-24%	?	i
O=C(CCC1COc2ccccc2O1)Nc1ncccc1O (stereo not drawn)	1%	3%	-11%	1%	-4%	i
O=C1C(Cl)=C(N2CCOCC2)C(=O)N1c1cccc(Cl)c1	10%[11.4 µM]	-1%[11.4 µM]	-1%[11 µM]	4µM*	?	i
COc1ccccc1CNc1ncnc2ccc(-c3ccccc3C#N)cc12	i	15%	-8%	-11%	25µM*	i
C=CCn1c(=N)c(C(=O)NCCCOC)cc2c(=O)n3cccc(C)c3nc21	i	-14%	-24%	1.3µM*	?	i
O=[N+]([O-])c1ccccc1Nc1ccccc1	-11%	0%	?	-10%	16µM*	i
Cc1ccc(-c2nc3ncccn3c2NC2CCCC2)o1	13µM*	0%	-12%	3%	-23%	i
COc1ccc(-c2csc(Cc3nnc4n3CCCCC4)n2)cc1OC	2%	-8%	-5%	0%	-21%	i
O=C(c1cc2nc3c(c(C(F)(F)F)n2n1)CCc1ccccc1-3)N1CCN2CCCC2C1 (stereo not drawn)	13µM*	-6%	?	-8%	29%	i
SMILES	Tau fil binding	Pol III holo inh	Hsp90 Hop PPI	ALOX15 inhib	ERK AVP inh	YjeE inh
Cc1cccnc1N(C(=O)Nc1ccccc1)C1=NCC(C)(C)S1	-6%	-2%	-4%	14%	-6%	i
COc1ccc(Cl)cc1C(=O)NCCc1ccc(S(=O)(=O)NC(=O)NC2CCCCC2)cc1	?	-2%	0%	-6%	4%	i
N#CC1=C(N)SC(N)=C(C#N)C1c1ccc(C(F)(F)F)cc1	-25%	-5%	0%	?	-1%	i
CCOc1ccc(C2CC(c3cccc(OC)c3)Nc3nc(N)nn32)cc1 (stereo not drawn)	-22%	1%	-6%	43%	-18%	i
C#C[C@]1(O)CC[C@@H]2[C@H]3CCc4cc(OC)ccc4[C@@H]3CC[C@@]21C	3%[25.6 µM]	-6%[25.6 µM]	1%[26 µM]	-7%[25.6 µM]	?	i
O=C1Nc2ccc(I)cc2/C1=C/c1cc(Br)c(O)c(Br)c1	1µM*	4%	?	13µM*	?	?
CCCCn1c(SCn2nnc3ccccc3c2=O)nc2cc(C(=O)OC)ccc2c1=O	6%	-6%	-2%	1%	4%	i
CCOC(=O)c1sc(SCC(=O)Nc2ccc(N(C)C)cc2)nc1N	-20%	-6%	-19%	-11%	?	i
CCOc1cc(C2C(C#N)=C(N)Oc3n[nH]c(-c4ccccc4)c32)ccc1O (stereo not drawn)	8%	5%	?	-20%	16µM*	i
Cn1cnnc1SCC(=O)Nc1ccccc1Sc1ccccc1	-13%	4%	0%	13%	-9%	i
O=C1C2C3C=CC(C3)C2C(=O)N1c1ncn[nH]1 (stereo not drawn)	-11%	13µM*	-5%	8%	-6%	i
Cc1cc(N)n2ncc(-c3ccccc3)c2n1	-20%	-4%	4%	?	25µM*	i
CCOC(=O)C1CCCN(S(=O)(=O)c2cccs2)C1 (stereo not drawn)	-2%	-2%	8%	8%	7%	i
Cc1ccc(NC(=O)CC2Nc3ccccc3NC2=O)cc1Cl (stereo not drawn)	20µM*	-1%	8%	-26%	10%	i
COC(=O)C(C#N)c1nc2ccccc2nc1N1CCN(Cc2ccc3c(c2)OCO3)CC1 (stereo not drawn)	13µM*	-4%	-5%	5%	7%	i
COc1ccc(OC)c(N=c2oc3c(OC)cccc3cc2C(=O)NCc2ccco2)c1	0.79µM*	-2%	-6%	1%	-5%	i
COCCn1c(=O)c(CCc2ccccc2)nc2cnc(Oc3cccc(Cl)c3)nc21	-23%	-12%	?	-15%	23%	i
COc1ccc(NC(=O)c2nnn(Cc3cccc(F)c3)c2N)c(OC)c1	-13%	-8%	-8%[2.3 µM]	-6%	-5%	i
Oc1ccc(Br)cc1/C=N/n1cnc2ccccc21	194%	0%	-3%	-15%	16µM*	i
Cc1nc2cncnc2n(Cc2ccccc2Cl)c1=O	16µM*	-3%	-4%	12%	-12%	i
C=C(C)C(O)/C=C/C=C/c1ccccc1 (stereo not drawn)	nt	nt	nt	-4%[11.4 µM]	11%[11.5 µM]	nt
